# Data as given in PubChem BioAssay (Tox21).
# Inconclusive results are not listed. Entries that show only a call come without a potency. A number with no mark means an inactive call. The source made the active and inactive calls. Calls follow the shape of the dose curve; as a rule, active = well fitted cell-killing curve with a large enough effect in the repeat runs; inconclusive = weak or mixed curves, or effect the other way; inactive = flat fitted curve, though single readings scatter.
# Assay: qHTS assay to identify small molecule antagonists of the androgen receptor (AR) signaling pathway using the MDA cell line in the presence of 0.5 nM R1881 - cell viability counter screen (AID 1259242); also: nearly all actives have a fitted effect of over 45% in size
# Conditions: MDA-kb2 viability, CellTiter-Fluor protease fluorescence, 16 h; series mostly up to 92.4 µM
# From the text: U.S. Tox21 Program National Center for Advancing Translational Sciences [NCATS] NIH Chemical Genomics Center [NCGC] U.S. Environmental Protection Agency [EPA] National Institutes of Environmental Health Sciences [NIEHS] National Toxicology Program [NTP] U.S. Food and Drug Administration [FDA] Tox21 Assay Overview: Androgen receptor (AR) is an important member of the nuclear receptor family. Its signaling plays a critical role in AR-dependent prostate cancer and other androgen related diseases. Considerable attention has been given in the past decades to develop methods to study and screen for the environmental chemicals that have the potential to interfere with metabolic homeostasis, reproduction, developmental and behavioral functions. Therefore AR binding assay for screening androgen antagonists can be used to identify potential endocrine disruptors. MDA-kb2 cells (from ATCC, deposited by Wilson et al.) were used to screen for AR inhibitors against Tox21 compound libraries. These cells are human breast carcinoma cells that were stably transfected with a luciferase reporter gene under control of the MMTV promoter that contains response elements for both androgen receptor (AR) and glucocorticoid receptor (GR). The current screening for identification of AR inhibitors against Tox21 libraries used lower concentration of (0.5 nM) R1881 as a stimulator. The cytotoxicity of the Tox21 compound libraries against MDA-kb2 cell line was tested by measuring live-cell protease activity using CellTiter-Fluor assay in the same wells.
# Tox21 Assay Protocol Summary: MDA-kb2 cells (cells cultured without CO2) were dispensed at 3,000 cells/well in 4 uL of culture medium into white wall/solid-bottom 1536-well plates (Corning Life Sciences, Corning, NY) using a Multidrop Combi (ThermoFisher Scientific, Waltham, MA) dispenser. After the assay plates were incubated at a 37C and 0% CO2 for 5 hr, 23 nL of compounds dissolved in DMSO, positive controls or DMSO only was transferred to the assay plate by a Pintool station (Kalypsys, San Diego, CA). The transfer of compounds was followed by the addition of 1 uL of 0.5 nM (final concentration) agonist (R1881)/culture medium using a Flying Reagent Dispenser (FRD, Aurora Discovery, San Diego, CA). The plates were incubated at 37C and 0% CO2 for 16 hr. For cytotoxicity assay, 1 uL of CellTiter-Fluor reagent (Promega Corporation, Madison, WI) was added to each well using the FRD and after 30 min incubation at 37C and 0% CO2, The fluorescence intensity was measured using ViewLux plate reader (PerkinElmer, Shelton, CT).
Structure (SMILES),Potency,"viability change, negative = cytotoxic"
NC(=O)CCCCC(N)=O,inactive,–
CSSc1ccoc1C,inactive,–
O=[N+]([O-])c1ccc2ncccc2c1,inactive,–
COc1ccc(C(=O)NCc2ccc(OCCN(C)C)cc2)cc1OC,inactive,–
CNC1CCCN(c2c(F)cc3c(=O)c(C(=O)O)cn(C4CC4)c3c2OC)C1 (stereo not given),inactive,–
[Cl][Nd]([Cl])[Cl],inactive,–
O=C(O)CCS,inactive,–
CC(=O)OCC(C)C,inactive,–
CC(C)Cc1ccc(CC(=O)O)cc1,inactive,–
COc1cc(C(C)=O)ccc1OCCCN1CCC(c2noc3cc(F)ccc23)CC1,inactive,–
CC1CCC(C(C)CS)CC1S (stereo not given),inactive,–
COc1cc(NC(C)CCCN)c2ncccc2c1 (stereo not given),inactive,–
Cc1ccc2c(c1)CCCN2,inactive,–
c1ccc2sc(SSc3nc4ccccc4s3)nc2c1,–,8.85% [at 19 µM]
Nc1ccn([C@H]2CS[C@@H](CO)O2)c(=O)n1,inactive,–
CC(=O)NCCO,inactive,–
CC1=CC[C@@H]2C[C@H]1C2(C)C,–,1.84% [at 19 µM]
CCCCCCCCCCCC(=O)OCC(O)CO (stereo not given),inactive,–
CN1C(CSCC(F)(F)F)Nc2cc(Cl)c(S(N)(=O)=O)cc2S1(=O)=O (stereo not given),inactive,–
COc1ccc2nc(S(=O)Cc3ncc(C)c(OC)c3C)[nH]c2c1 (stereo not given),inactive,–

Structure (SMILES),Potency,"viability change, negative = cytotoxic"
CSCC[C@H](NC(=O)[C@H](Cc1c[nH]c2ccccc12)NC(=O)CCNC(=O)OC(C)(C)C)C(=O)N[C@@H](CC(=O)O)C(=O)N[C@@H](Cc1ccccc1)C(N)=O,inactive,–
CCCCCCCCCCCSCC(=O)O,inactive,–
O=C1CC[C@@H](C(=O)O)N1,inactive,–
O=C(O)CNC(=O)c1ccccc1I,inactive,–
Cc1c[nH]c2ccccc12,inactive,–
C[C@@H]1C[C@H]2[C@@H]3CCC4=CC(=O)C=C[C@]4(C)[C@@]3(F)[C@@H](O)C[C@]2(C)[C@@]1(O)C(=O)COP(=O)(O)O,inactive,–
CCOc1ncc(F)c(=O)[nH]1,inactive,–
COC(=O)Nc1nc2ccc(C(=O)C3CC3)cc2[nH]1,inactive,–
CC[C@H]1OC(=O)[C@H](C)[C@@H](O[C@H]2C[C@@](C)(OC)[C@@H](O)[C@H](C)O2)[C@H](C)[C@@H](O[C@@H]2O[C@H](C)C[C@H](N(C)C)[C@H]2O)[C@](C)(O)C[C@@H](C)CN(C)[C@H](C)[C@@H](O)[C@]1(C)O,inactive,–
CC(C)(C)CCCCCCOC(=O)c1ccccc1C(=O)OCCCCCCC(C)(C)C,inactive,–
O=c1[nH][nH]c(=O)c2cc([N+](=O)[O-])ccc12,inactive,–
CCOC(=O)N1CCC(Nc2ccc(Cl)cc2N)CC1,inactive,–
CCSC(=O)N(CC)CC,inactive,–
CCCCCCC(O)CCOC(C)=O (stereo not given),inactive,–
CC(C)(C)C(O)/C=C/c1ccc2c(c1)OCO2 (stereo not given),inactive,–
CC(C)(C)S,inactive,–
O=C(O)c1ccc(O)cc1O,inactive,–
Cc1ccc(Nc2c(F)cccc2Cl)c(CC(=O)O)c1,inactive,–
Cc1ccccc1S(N)(=O)=O,inactive,–
CC1CCc2nccnc21 (stereo not given),inactive,–
